Our source for the growth values is PubChem BioAssay (NCI).

Structures are written as SMILES. The panel holds about 83,000 compounds, 20% with a hit somewhere; the sample as a whole holds those more often.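 Testing used 96-well plates and a 48-hour single-concentration exposure. Example: -40 means 40% of the starting cells died.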 Values without a mark were called inactive. The source made the active and inactive calls. How the source made its calls: active means growth percent below 10; inactive means the rest.

In one test the test system is BT-549 breast. Nature of the test: NCI-60 one-dose screen, 48 h (100 = growth as untreated, 0 = no growth, -100 = all killed). Conditions: 10 µM unless noted.
`CSc1nc(N)n2nccc2n1`: the growth is 99.6%.

As for `Cc1nnc(-c2cc3c(ccc4ccccc43)oc2=O)c2cn(-c3ccc(Cl)cc3)nc12`, the growth was 105%.

Take `COc1ccc(CNCCCN2C(=O)c3ccc4c5c(ccc(c35)C2=O)C(=O)N(CCCNCc2ccc(OC)c(OC)c2OC)C4=O)c(OC)c1OC`: the growth is -90.5% (active).

In the case of `CCCCCCCCCCCCOC(=N)N(C)C`, the growth is 96.7%.

With `COCC(=O)NNc1[nH]c(-c2ccc(OC)cc2)cc1C#N`, the growth is 113%.

Turning to `c1cc(C2CCCCC2)ccc1OCCCCCCN1CCNCC1`, the growth is 83%.

Turning to `O=C(CCCC(=O)Nc1ccc(Cn2nnc3cc(Cl)c(Cl)cc32)cc1)Nc1ccc(CN2N=NC3C=C(Cl)C(Cl)=CC32)cc1` (stereo not drawn), the growth was 71.5%.

Take `COc1cc(N)c2nccc(C)c2c1OC`: the growth is 83.3%.

In the case of `COc1ccc(Cn2cc3c(c2)-c2oncc2CC3)cc1OC`, the growth was 59.4%.

Regarding `Brc1c(-c2ccncc2)nc2n1CCS2`, the growth is 105%.

Regarding `CCc1c(C)c2ccc(OCC(=O)N=Nc3c(O)[nH]c4ccccc34)c(C)c2oc1=O`, the growth was 11.3%.

Regarding `Nc1ccc(N=Nc2ccccc2)c2cc(S(=O)(=O)O)ccc12`, the growth is 114%.

As to `CC(C)CSc1nc(-c2ccc(F)cc2)c(C#N)c(N2CCCCC2)n1`, the growth was 88.9%.

`Cc1ccc2c(O)c(O)cc(NC(C)CCCN)c2n1` (stereo not drawn): the growth is 91.1%.

Turning to `CCn1cnc(C[C@H](NC(=O)[C@@H](NC(=O)Nc2cc(C(F)(F)F)cc(C(F)(F)F)c2)C(C)(C)C)C(=O)OC)c1`, the growth was -86.2% [100 µM] (active).

In the case of `CC(C)OCC1CO1` (stereo not drawn), the growth was 106%.

With `COc1ccc(-c2nnc(SCC(=O)Nc3ccc(C(=O)/C=C/c4cc(OC)c(OC)c(OC)c4)cc3)n2-c2ccccc2)cc1OC`, the growth was -94.7% [100 µM] (active).

As to `[N-]=[N+]=Nc1ncc(-c2ccc(C(F)(F)F)cc2)c(NC2CCCCCC2)n1`, the growth was 45.4% [100 µM].

As for `CC(C)(C)c1cc(C[P+](c2ccc(Cl)cc2)(c2ccc(Cl)cc2)c2ccc(Cl)cc2)cc(C(C)(C)C)c1O`, the growth was 102%.

As for `O=C(OCC1CC2(Cl)C(Cl)=C(Cl)C1(Cl)C2(Cl)Cl)C1C(C(=O)OCC2CC3(Cl)C(Cl)=C(Cl)C2(Cl)C3(Cl)Cl)C2(Cl)C(Cl)=C(Cl)C1(Cl)C2(Cl)Cl` (stereo not drawn), the growth was 97.5%.

Regarding `O=S(=O)(Cc1cccc2c(CS(=O)(=O)c3ccc(Cl)cc3)cccc12)c1ccc(Cl)cc1`, the growth is 105%.

With `O=C(/C=C1\C(=O)N(Cc2ccccc2)c2ccccc21)c1ccc(OCCN2CCCCC2)cc1`, the growth is 80.4%.

`CC(C)(C)C(=O)CCCCCCCC/C=C/CCCC(O)c1ccco1` (stereo not drawn): the growth was 105%.

Take `CC(=O)CCS(=O)c1ccccc1` (stereo not drawn): the growth is 119%.

With `O=P(OCCCl)(OCCCl)C(O)c1ccccc1Cl` (stereo not drawn), the growth is 107%.

With `CC1(C)C(O)NC(Cl)=C(C#N)C1(C#N)C#N` (stereo not drawn), the growth is 104%.

As for `COc1ccc(C(O)(c2ccccc2)C(C(=O)O)c2ccccc2)cc1` (stereo not drawn), the growth is 94.7%.

On to `O=C(O)CC1Cc2ccccc2C1C(=O)O` (stereo not drawn), for which the growth was 89.7%.

`O=c1[nH]c(=S)[nH]c(O)c1/C=C1\C=Nc2ccccc21`: the growth was 76.9%.

Turning to `O=C1NCCN1/N=C/c1c(Cl)nc2n1CCS2`, the growth was 97.7%.

As for `CCCC(=O)Nc1ccccc1C(=O)O`, the growth is 113%.

As for `CC(C)OC(=O)Nn1cnc2ccccc21`, the growth was 116%.

For `O=C(NC1CCN(Cc2ccccc2)CC1)c1cc(-c2cccnc2)nc2ccc(Cl)cc12`, the growth was 75.5%.

In the case of `O=S(=O)(O)c1ccc2c(c1)Sc1cc(S(=O)(=O)O)ccc1O2`, the growth is 127%.

With `CCCCCc1ccnc(CC(=O)c2ccc(OC)cc2)c1`, the growth is 93.8%.

For `COc1ccc(-c2nc(SCC(C)C)nc(Nc3ccc([N+](=O)[O-])cc3)c2C#N)cc1`, the growth is 104%.

For `COc1cc2ncnc(Nc3ccc4c(cnn4C(=O)Nc4ccccc4)c3)c2cc1OC`, the growth is 83.4%.

For the molecule `CCCCCSc1ccc2nc(NC(=O)OCC)sc2c1`, the growth was 37.2%.

As for `COc1ccc(C2=C/C(=C\c3ccc(Cl)cc3)C(=O)NN2C(=S)NN)cc1`, the growth was 101%.

A further test deals with MDA-MB-435 melanoma. The description is as above. The note with it: 10 µM unless noted.
Consider `CSc1nc(N)n2nccc2n1`, for which the growth was 98.3%.

For the molecule `Cc1nnc(-c2cc3c(ccc4ccccc43)oc2=O)c2cn(-c3ccc(Cl)cc3)nc12`, the growth is 107%.

`COc1ccc(CNCCCN2C(=O)c3ccc4c5c(ccc(c35)C2=O)C(=O)N(CCCNCc2ccc(OC)c(OC)c2OC)C4=O)c(OC)c1OC`: the growth is -87.5% (active).

On to `CCCCCCCCCCCCOC(=N)N(C)C`, for which the growth was 97.4%.

For the molecule `COCC(=O)NNc1[nH]c(-c2ccc(OC)cc2)cc1C#N`, the growth was 102%.

On to `c1cc(C2CCCCC2)ccc1OCCCCCCN1CCNCC1`, for which the growth was 42.1%.

For the molecule `O=C(CCCC(=O)Nc1ccc(Cn2nnc3cc(Cl)c(Cl)cc32)cc1)Nc1ccc(CN2N=NC3C=C(Cl)C(Cl)=CC32)cc1` (stereo not drawn), the growth was 87.8%.

Regarding `COc1cc(N)c2nccc(C)c2c1OC`, the growth is 110%.

For `COc1ccc(Cn2cc3c(c2)-c2oncc2CC3)cc1OC`, the growth is -46.2% (active).

For `Brc1c(-c2ccncc2)nc2n1CCS2`, the growth was 94%.

For the molecule `CCc1c(C)c2ccc(OCC(=O)N=Nc3c(O)[nH]c4ccccc34)c(C)c2oc1=O`, the growth was 0.887% (active).

For `Nc1ccc(N=Nc2ccccc2)c2cc(S(=O)(=O)O)ccc12`, the growth is 108%.

For the molecule `CC(C)CSc1nc(-c2ccc(F)cc2)c(C#N)c(N2CCCCC2)n1`, the growth is 98.6%.

In the case of `Cc1ccc2c(O)c(O)cc(NC(C)CCCN)c2n1` (stereo not drawn), the growth is 114%.

As for `CCn1cnc(C[C@H](NC(=O)[C@@H](NC(=O)Nc2cc(C(F)(F)F)cc(C(F)(F)F)c2)C(C)(C)C)C(=O)OC)c1`, the growth was -90.7% [100 µM] (active).

Consider `CC(C)OCC1CO1` (stereo not drawn), for which the growth is 102%.

As for `COc1ccc(-c2nnc(SCC(=O)Nc3ccc(C(=O)/C=C/c4cc(OC)c(OC)c(OC)c4)cc3)n2-c2ccccc2)cc1OC`, the growth is -16.1% [100 µM] (active).

Turning to `[N-]=[N+]=Nc1ncc(-c2ccc(C(F)(F)F)cc2)c(NC2CCCCCC2)n1`, the growth was 19.1% [100 µM].

As for `CC(C)(C)c1cc(C[P+](c2ccc(Cl)cc2)(c2ccc(Cl)cc2)c2ccc(Cl)cc2)cc(C(C)(C)C)c1O`, the growth was 84.7%.

As for `O=C(OCC1CC2(Cl)C(Cl)=C(Cl)C1(Cl)C2(Cl)Cl)C1C(C(=O)OCC2CC3(Cl)C(Cl)=C(Cl)C2(Cl)C3(Cl)Cl)C2(Cl)C(Cl)=C(Cl)C1(Cl)C2(Cl)Cl` (stereo not drawn), the growth was 106%.

Consider `O=S(=O)(Cc1cccc2c(CS(=O)(=O)c3ccc(Cl)cc3)cccc12)c1ccc(Cl)cc1`, for which the growth was 77.7%.

Take `O=C(/C=C1\C(=O)N(Cc2ccccc2)c2ccccc21)c1ccc(OCCN2CCCCC2)cc1`: the growth is 96.1%.

Regarding `CC(C)(C)C(=O)CCCCCCCC/C=C/CCCC(O)c1ccco1` (stereo not drawn), the growth is 113%.

For the molecule `CC(=O)CCS(=O)c1ccccc1` (stereo not drawn), the growth is 111%.

Turning to `O=P(OCCCl)(OCCCl)C(O)c1ccccc1Cl` (stereo not drawn), the growth was 102%.

As to `CC1(C)C(O)NC(Cl)=C(C#N)C1(C#N)C#N` (stereo not drawn), the growth was 113%.

As to `COc1ccc(C(O)(c2ccccc2)C(C(=O)O)c2ccccc2)cc1` (stereo not drawn), the growth was 117%.

`O=C(O)CC1Cc2ccccc2C1C(=O)O` (stereo not drawn): the growth is 108%.

Turning to `O=c1[nH]c(=S)[nH]c(O)c1/C=C1\C=Nc2ccccc21`, the growth is 47.3%.

Regarding `O=C1NCCN1/N=C/c1c(Cl)nc2n1CCS2`, the growth was 112%.

On to `CCCC(=O)Nc1ccccc1C(=O)O`, for which the growth was 101%.

As for `CC(C)OC(=O)Nn1cnc2ccccc21`, the growth was 110%.

For `O=C(NC1CCN(Cc2ccccc2)CC1)c1cc(-c2cccnc2)nc2ccc(Cl)cc12`, the growth is 75%.

Turning to `O=S(=O)(O)c1ccc2c(c1)Sc1cc(S(=O)(=O)O)ccc1O2`, the growth was 92.6%.

In the case of `CCCCCc1ccnc(CC(=O)c2ccc(OC)cc2)c1`, the growth is 102%.

Take `COc1ccc(-c2nc(SCC(C)C)nc(Nc3ccc([N+](=O)[O-])cc3)c2C#N)cc1`: the growth is 101%.

With `COc1cc2ncnc(Nc3ccc4c(cnn4C(=O)Nc4ccccc4)c3)c2cc1OC`, the growth was 94.7%.

Consider `CCCCCSc1ccc2nc(NC(=O)OCC)sc2c1`, for which the growth was -47% (active).

Take `COc1ccc(C2=C/C(=C\c3ccc(Cl)cc3)C(=O)NN2C(=S)NN)cc1`: the growth is 109%.
